An excerpt weighted towards active compounds, which were near 6% of everything screened.
D3 ag: agonists of human D3 dopamine receptor; 410,000 compounds, 0.58% hits; D3R DiscoveRx beta-arrestin cells, luminescence, 90 min; AID 652048; max activation, %; in the data active = max activation above about 30%; note: 0% is about no effect
Target sequence (P35462 whole entry, looked up): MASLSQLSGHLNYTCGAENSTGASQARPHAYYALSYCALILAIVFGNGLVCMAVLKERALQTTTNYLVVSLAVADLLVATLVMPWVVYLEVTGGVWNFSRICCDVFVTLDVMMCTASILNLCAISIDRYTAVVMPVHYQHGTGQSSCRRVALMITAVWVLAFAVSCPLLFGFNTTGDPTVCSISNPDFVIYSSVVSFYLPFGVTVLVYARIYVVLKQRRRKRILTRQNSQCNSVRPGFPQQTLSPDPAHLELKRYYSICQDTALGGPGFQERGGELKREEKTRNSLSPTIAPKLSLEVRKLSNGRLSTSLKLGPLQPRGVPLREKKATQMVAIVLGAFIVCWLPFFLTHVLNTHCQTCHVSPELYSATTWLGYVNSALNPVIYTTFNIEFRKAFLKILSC
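Agonist-mode cell screen: cells plated at 1500/well and incubated overnight at 37 °C, then exposed to library compounds for 90 min at 37 °C. Detection reagent was added for 30–60 min at room temperature, and luminescence was read.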
D1 potentiator: enhances dopamine response at the human D1 receptor; P21728; HEK293 TREx D1 cells, calcium flux, dopamine EC20 potentiation; potentiation, % at 10 µM; 360,000 compounds, 0.036% hits; in the data active = potentiation above about 30%; note: 0% is about no effect
D1 antag: human D1 dopamine receptor antagonism; HEK293 TREx D1 cells, calcium flux, dopamine EC80; stronger effect = lower value; 360,000 compounds, 3.2% hits; P21728; activity change, negative = inhibition, % at 10 µM; in the data active = activity change below about -30%; note: % is set by controls: 0 for no effect and ±100 for the full control effect
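Kinetic fluorescence of a calcium dye serves as the read-out. D1-expressing Hek293 Trex cells, induced overnight at 30 C, are exposed to compound for 180 s before an EC80 dopamine addition, then read 180 s further.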
DRD3 antagonist: D3 dopamine receptor (human) antagonism; P35462; D3R cells, DiscoveRx beta-arrestin luminescence, antagonist mode; stronger effect = lower value; max response, negative = inhibition, %; 360,000 compounds, 2.5% hits; AID 652054; in the data active = max response below about -50%; inconclusive = no clear call, values can overlap the other calls; note: % is set by controls: 0 for no effect and ±100 for the full control effect
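Cells plated overnight at 1500 cells/well, then exposed to library compounds with dopamine controls for 90 minutes at 37 degrees C. DiscoveRx reagent added for 30–60 minutes at room temperature; luminescence read, quantitative HTS format.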
D1 ag: human D1 receptor agonism; AID 504660; P21728; HEK293 T-REx D1 cells, calcium flux, agonist mode; 360,000 compounds, 1% hits; activation, % at 2 µM; in the data active = activation above about 30%; note: 0% is about no effect
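Tetracycline-induced HEK293 TREx D1 cells, force-coupled to calcium signalling, were dye-loaded with a no-wash calcium kit. Compound was pin-added after a 10 s baseline. Fluorescence was read kinetically at 1 cycle/s for 180 s, with calcium rises flagged as agonism.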
Numbers without * were called inactive; ! = not confirmed by another sample.

For COc1ccc(S(=O)(=O)c2c(Nc3cccc(C)c3C)sc(C(=O)c3ccccc3)c2N)cc1 the results were D3 ag -6.2, D1 potentiator 0.6, D1 antag -27.1 and D1 ag 37.9*.
For COc1cccc(-c2cn3c(n2)sc2cc(C(=O)NCc4ccccc4F)ccc23)c1 the results were D3 ag 4.2, D1 potentiator -1.1, D1 antag -6.4 and D1 ag -1.6.
O=C1/C(=C/c2ccccc2)Nc2ccccc21 was read as D3 ag -17.4, D1 potentiator -3.5, D1 antag -10.7, DRD3 antagonist -24.7 and D1 ag 50.0*.
Cc1ccc(C)c(CN2C(=O)N(c3cc(Cl)ccc3C)S(=O)(=O)c3ccccc32)c1 was read as D3 ag 2.8, D1 potentiator -3.1, D1 antag -11.9 and D1 ag 1.0.
For C#CCOCCOCCOCCNc1nc(N2CCN(C(=O)[C@H]([C@@H](C)O)n3cc(CCCCN)nn3)CC2)nc(N2CCN(C(=O)[C@H](CCCCN)n3cc(CC(C)O)nn3)CC2)n1 (some centres undefined) the results were D3 ag -11.0, D1 potentiator -1.1, D1 antag -9.0, DRD3 antagonist -52.4* and D1 ag 1.7.
Cc1ccc(NC(=O)Cc2ccc3c(c2)CCCC3)cc1C was read as D3 ag -9.8, D1 potentiator -0.5, D1 antag -30.7*, DRD3 antagonist -9.5 and D1 ag 3.1.
`COc1ccc(C(CNC(=O)C(CC(C)C)NS(=O)(=O)c2ccc(C)cc2)N2CCOCC2)cc1` (centres undefined) gave D3 ag -28.5, D1 potentiator 5.8, D1 antag -11.4, DRD3 antagonist inconclusive and D1 ag 1.4.
For Cc1ccc(C)c2[nH]c(=O)c(C(c3nnnn3C(C)(C)C)N3CC=C(c4ccc(F)cc4)CC3)cc12 (centres undefined) the results were D3 ag -1.4, D1 potentiator -4.2, D1 antag -6.3, DRD3 antagonist -51.4* and D1 ag 1.9.
`Cn1c(C(=O)NCc2ccc(F)cc2)cc2cc(S(=O)(=O)N3CCCCC3)ccc21` gave D3 ag -13.3, D1 potentiator -4.5, D1 antag 3.9 and D1 ag 5.2.
For O=C(COc1ccccc1F)NNC(=O)Cc1ccc(S(=O)(=O)N2CCOCC2)s1 the results were D3 ag 3.8, D1 potentiator -2.7, D1 antag -26.1, DRD3 antagonist 9.8 and D1 ag 1.3.
Screening COc1cccc(CNC(=O)CSc2nnc(C)c3c(C)n(-c4ccccc4)nc23)c1OC returned D3 ag -11.1, D1 potentiator -0.3, D1 antag -1.6 and D1 ag 1.6.
CC1=C(C(=O)Nc2cc(Cl)ccc2C)C2(CCCCC2)OC1=O was read as D3 ag -3.4, D1 potentiator 1.4, D1 antag 14.6 and D1 ag 32.3*.
CCOC(=O)N1CCN(CC(=O)Nc2nc3ccccc3s2)CC1 was read as D3 ag -3.6, D1 potentiator 19.3, D1 antag -23.4, DRD3 antagonist 18.9 and D1 ag 8.2.
For CN(Cc1cccs1)C(=O)C1CC(=O)N(Cc2ccccc2)C1 (centres undefined) the results were D3 ag 4.4, D1 potentiator -5.9, D1 antag -54.0*, DRD3 antagonist -2.4 and D1 ag 2.6.
`ClCC(CNCc1ccccc1)c1ccccc1` (centres undefined) gave D3 ag -29.4 and DRD3 antagonist -55.4*.
Screening COc1ccc(NC(=O)c2ccccn2)cc1OC returned D3 ag 4.5, D1 potentiator -1.8, D1 antag 6.3, DRD3 antagonist 11.1 and D1 ag -0.5.
CC(O)(c1cccc(F)c1)c1nc(-c2ccoc2)cs1 (centres undefined) was read as D3 ag -2.3 and DRD3 antagonist 2.0.
O=C(C1CCN(S(=O)(=O)c2cccc3cccnc23)CC1)N1CCc2ccccc21 was read as D3 ag 1.3, D1 potentiator 1.8, D1 antag -25.9, DRD3 antagonist -52.6* and D1 ag 2.7.
For COc1ccccc1/C=C/C(=O)c1cc(Br)ccc1OC(=O)c1ccco1 the results were D3 ag -3.9 and DRD3 antagonist -56.5*.
For COc1cc(CCCN2CCNC[C@@H]2Cc2ccc(O)cc2)cc(OC)c1OC the results were D3 ag -5.4, D1 potentiator -3.4, D1 antag 14.5, DRD3 antagonist -29.9 and D1 ag -0.5.
`CN1CCN(C(=O)/C(=C/c2ccccc2)c2ccccc2)CC1` gave D3 ag -29.4, D1 potentiator 2.7, D1 antag 3.4, DRD3 antagonist -58.5* and D1 ag 0.0.
O=C(Nc1ccc(N2CCOCC2)c(Cl)c1)c1cccnc1 was read as D3 ag -5.6, D1 potentiator -5.5, D1 antag 1.6, DRD3 antagonist -4.9 and D1 ag 0.8.
For N#C/C(=C/c1cccc(O)c1)C(=O)NCc1ccc(Cl)cc1 the results were D3 ag -4.4, D1 potentiator -9.1, D1 antag -7.8, DRD3 antagonist -22.1 and D1 ag 6.6.
CCCCC(F)(F)[C@@]1(O)CC[C@H]2[C@@H](CC(=O)[C@@H]2CCCCCCC(=O)O)O1 was read as D3 ag 1.5.
Screening COc1ccnc(Oc2ccccc2)c1C(=O)N/C=N/OCc1ccc(F)cc1Cl returned D3 ag 46.4*, D1 potentiator 0.5, D1 antag 10.9, DRD3 antagonist 4.9 and D1 ag 13.5.
O=S(=O)(Nc1cccc(C(F)(F)F)c1)c1ccc(NS(=O)(=O)c2ccc3c(c2)OCCO3)cc1 was read as D3 ag -5.2, D1 potentiator 1.1, D1 antag 8.6 and D1 ag 2.3.
Screening O=C(C1CCN(S(=O)(=O)c2ccccc2)CC1)N1CCc2ccccc21 returned D3 ag 1.2, D1 potentiator -2.4, D1 antag 7.6, DRD3 antagonist 7.5 and D1 ag 332.6*.
For O=[N+]([O-])c1cccc(-c2nc(-c3ccccc3)c(-c3cccs3)[nH]2)c1 the results were D3 ag -5.4, D1 potentiator -9.1, D1 antag -0.8, DRD3 antagonist inconclusive and D1 ag 0.2.
For COc1cccc(NC(=O)Nc2ccc3nc(N4CCN(C)CC4)cc(C)c3c2)c1 the results were D3 ag -5.4, D1 potentiator -5.0, D1 antag -10.6 and D1 ag 1.6.
For C#CCOCCOCCOCCNc1nc(N2CCN(C(=O)CCCCCCCCCCNC(=O)Cn3cc(CCCCCN)nn3)CC2)nc(N2CCN(C(=O)CCCCCCCCCCNC(=O)Cn3cc(C[C@@H](C)O)nn3)CC2)n1 the results were D3 ag -7.2, D1 potentiator 42.5*, D1 antag 8.5, DRD3 antagonist 4.6 and D1 ag 25.7.
